This note sets out measurements from paper PMC5540273 (PLoS ONE, 2017).

The structures appear in SMILES notation.
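Note: KINOMEscan kinase panel screen.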

The test relates to CDK2. The note with it: concentration: 1 μM, replicates: in singlicate; n = 1.
For `O=C(Nc1n[nH]c2nc(-c3ccccc3O)ccc12)C1CC1` [SB-711880], the “%Inh” value was 37%.
Take `N#CC1(c2cccc(C(=O)Nc3cccc(Oc4ccc5nc(NC(=O)C6CC6)sc5n4)c3)c2)CC1`: the “%Inh” value is reported as 0%.
In the case of `Cl.Cl.NCC(NC(=O)c1cc(-c2cccnc2)c(-c2ccnc3[nH]ccc23)s1)c1ccccc1` (centres unmarked) [GSK1323434], the “%Inh” value came to 3%.
Consider `COc1cccc(C2=C(Nc3cccc(O)c3)C(=O)NC2=O)c1` [SB-390771], for which the “%Inh” value is 18%.
On to `Fc1cc(Cl)ccc1Nc1ccnc2cc(-c3ccc(CN4CCSCC4)o3)ccc12` [GW560106], for which the “%Inh” value was 0%.
Turning to `O=C(O)C(F)(F)F.O=c1[nH]ccc2nc(N[C@@H]3CCNC3)nc(Nc3ccc4c(c3)S(=O)(=O)CC4)c12` [GSK2181306], the “%Inh” value was found to be 62%.
In the case of `Cc1ccccc1CC(=O)N1CCc2cc(-c3cn(C)c4ncnc(N)c34)ccc21` [GSK2603346], the “%Inh” value amounted to 6%.
The result for `O=C(Nc1n[nH]c2nc(-c3ccccc3)ccc12)C1CC1` [SB-708999] reads 45%; that for `CN(c1ccc(NC(=O)Nc2cccc(Cl)c2)cc1)c1ccnc(N)n1.Cl` [GW830707], 9%; that for `CN(C)CCOc1ccc(-c2cc(-c3ccc(Cl)c(O)c3)c(-c3ccncc3)[nH]2)cc1.Cl.Cl` [SB-684387], 0%.
The result for `Cc1ccc(Nc2ccnc(Nc3ccc(C)c(F)c3)n2)cc1O.Cl` [GW582868] reads 0%.
On to `CN(c1ccc(NC(=O)N2CCN(CCCN3CCOCC3)CC2)cc1)c1ccnc(Nc2ccc(CS(C)(=O)=O)cc2)n1.Cl` [GW830899], for which the “%Inh” value was found to be 0%.
With `Nc1ncnc2scc(-c3ccc(NC(=O)Cc4cc(F)ccc4F)cc3)c12.O=C(O)C(F)(F)F` [SB-731254-M], the “%Inh” value stood at 0%.
Next, `CC(C)c1nc(-c2cccc(NS(=O)(=O)c3c(F)cccc3F)c2)c(-c2ccnc(Nc3ccc(N4CCOCC4)nc3)n2)s1.Cl` [GSK1723980]: 99.1%.
As for `Cl.N#CCc1ccc(Nc2nccc(Nc3ccc(Oc4ccccc4)cc3)n2)cc1` [GW639905], the “%Inh” value came out at 0%.
In the case of `CNc1nccc(-c2ccc3c(N)n[nH]c3c2)n1` [GSK2206003], the “%Inh” value turned out to be 23%.
Next, `COC(=O)Nc1nc2ccc(Oc3ccc(NC(=O)Nc4cc(C(F)(F)F)ccc4F)cc3)cc2[nH]1.Cl` [GW654607]: 30%; `O=C(O)C(F)(F)F.O=c1[nH]ccc2nc(N[C@@H]3CCNC3)nc(Nc3cc(Cl)cc(Cl)c3)c12` [GSK2188764]: 0%.
In the case of `Cl.O=C(Nc1ccc(Oc2ccc3[nH]c(NC(=O)c4ccco4)nc3c2)cc1)Nc1cc(C(F)(F)F)ccc1F` [GW683134], the “%Inh” value is listed as 0%.
The result for `c1ccc(Oc2ccc(Nc3ccnc4cc(-c5ccc(CN6CCCCC6)o5)ccc34)cc2)nc1` [GW567143] reads 0%; that for `NCCC(NC(=O)c1cc(Br)c(-c2ccnc3[nH]ccc23)s1)c1ccccc1.O=C(O)C(F)(F)F.O=C(O)C(F)(F)F` (centres unmarked) [GSK1307810], 0%; that for `COc1ccc(NC(=O)c2ccoc2)cc1-c1ccc(C(=O)NCC2CC2)cc1` [GW810437], 0%.
For `CCn1c(-c2nonc2N)nc2c(-c3ccccc3)ncc(OCCCN)c21.O=C(O)C(F)(F)F.O=C(O)C(F)(F)F` [GSK260205], the “%Inh” value stood at 0%.
`CS(=O)(=O)c1cccc(CNc2nc(Nc3ccc4c(c3)CCC(=O)N4)ncc2C(F)(F)F)c1`: the “%Inh” value is 30%.
The result for `O=C(Nc1c(F)cccc1F)c1cc(C(=O)c2ccccc2F)c[nH]1` [GSK1326180] reads 0%; that for `O=C(Nc1n[nH]c2nc(-c3cccc(O)c3)ccc12)C1CC1` [SB-711805], 38%; that for `Cc1ccc(O)cc1Nc1ccnc2ccc(C(C)(C)C)cc12` [GW856805], 7%.
On to `Cc1cccc(Nc2nc(NCCN)ncc2C(N)=O)c1` [GSK1292139], for which the “%Inh” value worked out at 0%.
In the case of `Cn1cc(-c2ccc3c(c2)CCN3C(=O)Cc2cc(F)cc(C(F)(F)F)c2)c2c(N)ncnc21` [GSK2635225], the “%Inh” value stood at 6%.
`Cn1cc(-c2cnc(N)c3c(-c4ccc5c(c4)CCN5C(=O)Cc4ccccc4)csc23)cn1` [GSK2593074]: the “%Inh” value stood at 0%.
With `CC(C)c1nc(-c2ccc(F)c(NS(=O)(=O)c3c(F)cccc3F)c2)c(-c2ccnc(Nc3ccc(N4CCOCC4)nc3)n2)s1` [GSK1804250], the “%Inh” value was determined as 95.5%.
Regarding `CC(C)NCC(Cc1ccccc1)NC(=O)c1cc(Br)c(-c2ccnc3[nH]ccc23)s1.Cl.Cl` (centres unmarked) [GSK1383281], the “%Inh” value amounted to 0%.
